From PubChem
Only some compounds are listed: those with a hit (about 4.7% of all), similar ones and a draw of the others.
D3 antag – D3 dopamine receptor (human) antagonism; P35462; D3R cells, DiscoveRx beta-arrestin luminescence, antagonist mode; stronger effect = lower value; max response, negative = inhibition, %; 2.5% of 360,000 active; AID 652054; in the data active means max response below about -50%; inconclusive means no clear call, values can overlap the other calls; further: on the % scale 0 is the no-effect control and ±100 the full control effect
Target sequence (P35462 whole entry, looked up): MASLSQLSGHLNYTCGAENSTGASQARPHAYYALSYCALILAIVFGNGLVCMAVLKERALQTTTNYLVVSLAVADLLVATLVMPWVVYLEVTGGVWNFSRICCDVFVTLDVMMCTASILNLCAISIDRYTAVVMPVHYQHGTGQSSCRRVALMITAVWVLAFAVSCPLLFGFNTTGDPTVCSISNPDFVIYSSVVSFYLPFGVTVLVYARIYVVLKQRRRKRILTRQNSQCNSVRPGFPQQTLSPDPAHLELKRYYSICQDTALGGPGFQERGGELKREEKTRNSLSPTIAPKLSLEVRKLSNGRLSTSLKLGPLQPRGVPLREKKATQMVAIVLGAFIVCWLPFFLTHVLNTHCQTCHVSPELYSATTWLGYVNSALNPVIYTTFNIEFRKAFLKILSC
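Cells plated overnight at 1500 cells/well, then exposed to library compounds with dopamine controls for 90 minutes at 37 degrees C. DiscoveRx reagent added for 30–60 minutes at room temperature; luminescence read, quantitative HTS format.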
HepG2 viability – counter-screen for TGF-b inhibitors: cytotoxicity in HepG2 cells. 0.76% of 410,000 active. HepG2 CAGA-GFP viability, ATP luminescence, 18 h. Potency, µM (titrated, usually from 46.1 µM), for the others: at the highest dose activity change, negative = cytotoxicity, most hits filed as cytotoxic; further: potency means the concentration at half of the fitted maximal effect
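HepG2 CAGA-GFP cells (1000/well, DMEM with 1% FBS) received compound, then TGF-beta at 500 pg/mL final, and were incubated 18 hours at 37 degrees C. Viability was read by CellTiter-Glo luminescence. Media-only wells were set as complete cell-killing and DMSO as no toxicity.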
ATXN2 expr inh – inhibitors of ATXN2 expression; 0.72% of 360,000 active; AID 1745845; HEK-293 ATXN2-luciferase reporter, luminescence, 24 h; Potency, µM (top dose mostly 57 µM), for the others: at the highest dose activity change, negative = inhibition, usual class: inhibitors; further: potency means the concentration at half of the fitted maximal effect; on the % scale 0 is the no-effect control and ±100 the full control effect; nearly all actives have a fitted effect of over 55% in size
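ATXN2-luciferase reporter cells (luciferase flanked by upstream and downstream ATXN2 gene portions) were treated 24 h at 37 °C with compounds at up to 57 uM. SteadyGlo luminescence gave expression; GF-AFC fluorescence gave viability.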
DRD3 agonist – D3 dopamine receptor (human) agonism | 0.58% of 410,000 active | max activation, % | AID 652048 | P35462 | D3R DiscoveRx beta-arrestin cells, luminescence, 90 min; in the data active means max activation above about 30%; further: 0% is about no effect
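Agonist mode: compounds and dopamine controls were applied to plated cells for 90 min at 37 degrees C after an overnight attachment at 1500 cells/well. Luminescent read-out followed 30 - 60 minutes at room temperature with DiscoveRx detection reagent.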
S2 tox – viability counter-screen for ATXN expression inhibitors; S2 cells (HEK-293 line with an ATXN2-luciferase reporter) viability, CellTiter-Fluor protease fluorescence, 24 h; Potency, µM (series often up to 56.7 µM), usual class: cytotoxic; 0.49% of 400,000 active; AID 651635; further: potency means the concentration at half of the fitted maximal effect; nearly all actives have a fitted effect of over 40% in size
TGFb SMAD3 inh – TGF-b pathway inhibition; HepG2 CAGA-GFP TGF-b/SMAD3 reporter, GFP fluorescence, 18 h; TGF-beta stimulated, 500 pg/mL final; Potency, µM (doses to about 46.1 µM), for the others: at the top dose activity, negative = inhibition, actives largely listed as inhibitors; 1.2% of 410,000 active; AID 588855; further: potency means the concentration at half of the fitted maximal effect; on the % scale 0 is the no-effect control and ±100 the full control effect; nearly all actives have a fitted effect of over 65% in size
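GFP signal (ex488/em500-530) from TGF-beta-stimulated HEPG2 CAGA-GFP cells, 500 pg/mL final, 18 h at 37 degrees C in DMEM plus 1% FBS, normalized to unstimulated and DMSO-stimulated controls.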
An asterisk follows results filed as active; ! = repeats disagree. Unless noted, the call rests on the fitted dose curve; in most records, active means well fitted curve in the direction sought with a large enough effect; inconclusive means small, poorly fitted or top-dose-only effect, or another doubt; inactive means no such curve, though single readings can be large; an effect the other way counts as inactive or inconclusive.

Screening COc1ccc(OC)c(NC(=O)CN2C(=O)CCc3cc(S(=O)(=O)N4CCCCC4)ccc32)c1 returned HepG2 viability -15%, ATXN2 expr inh -13%, DRD3 agonist -14, S2 tox inactive and TGFb SMAD3 inh inconclusive.
For CCC(=O)N1CCc2cc(CNS(=O)(=O)c3c(C)cc(C)cc3C)ccc21 the results were HepG2 viability -5%, DRD3 agonist -23 and TGFb SMAD3 inh -6%.
Cc1ccc(-n2c(=O)c3c(cnn3C)n(CC(=O)Nc3cc(C)ccc3C)c2=O)cc1 was read as HepG2 viability -7%, ATXN2 expr inh -2%, DRD3 agonist -3, S2 tox inactive and TGFb SMAD3 inh -18%.
COc1cccc(C(=O)Nn2cnnc2)c1 was read as D3 antag 1, HepG2 viability -1%, ATXN2 expr inh 0%, DRD3 agonist 31*, S2 tox inactive and TGFb SMAD3 inh 5%.
Screening C[C@H]1CN([C@@H](C)CO)C(=O)Cc2cc(NC(=O)Nc3ccccc3)ccc2O[C@H]1CN(C)Cc1ccccc1 returned D3 antag -17, HepG2 viability -82%, ATXN2 expr inh inconclusive, DRD3 agonist 10, S2 tox 28µM* and TGFb SMAD3 inh inconclusive.
Screening CCOc1ccccc1NC(=O)c1c(NC(=O)c2cccc(C)c2)sc2c1CCCC2 returned HepG2 viability -18%, ATXN2 expr inh 4%, DRD3 agonist 9, S2 tox inactive and TGFb SMAD3 inh -4%.
COc1ccc(NC(=O)C(=O)NNC(=O)c2cccs2)c(OC)c1 was read as D3 antag -73*, HepG2 viability -13%, ATXN2 expr inh -11%, DRD3 agonist -5, S2 tox inactive and TGFb SMAD3 inh -9%.
`CCOC(=O)c1c(NC(=O)CSc2nnc3c(n2)[nH]c2ccccc23)sc2c1CCN(C)C2` gave D3 antag -60*, HepG2 viability -42%, ATXN2 expr inh -8%, DRD3 agonist 1, S2 tox inactive and TGFb SMAD3 inh -8%.
For CC(=O)n1cc(N(C(=O)CCl)c2ccc(C)cc2)c2ccccc21 the results were D3 antag -67*, HepG2 viability 5µM*, ATXN2 expr inh 8.9µM*, DRD3 agonist -11, S2 tox 10µM* and TGFb SMAD3 inh 5.6µM*.
`O[C@H]1C[C@H](c2ccccc2)N(Cc2cccs2)C[C@@H]1n1cc(-c2ccc(F)cc2)nn1` gave D3 antag 0, HepG2 viability 11µM*, ATXN2 expr inh 16µM*, DRD3 agonist 1, S2 tox 32µM* and TGFb SMAD3 inh inconclusive.
For O=C(O)c1ccc(Cl)c(S(=O)(=O)NCC2CCCO2)c1 (stereo unspecified) the results were D3 antag -54*, HepG2 viability -3%, ATXN2 expr inh 0%, DRD3 agonist -2, S2 tox inactive and TGFb SMAD3 inh -3%.
`S=C1SCN(Cc2ccco2)CN1Cc1ccco1` gave D3 antag 6, HepG2 viability -67%, ATXN2 expr inh -1%, DRD3 agonist -1, S2 tox inconclusive and TGFb SMAD3 inh inconclusive.
`O=C(CCN1CCN(c2ccc(Cl)cc2)CC1)Nc1nccs1` gave D3 antag -66*, HepG2 viability 3%, ATXN2 expr inh 31%, DRD3 agonist 8, S2 tox inactive and TGFb SMAD3 inh -5%.
Cc1ccc(-c2cc(-c3ccc4c(c3)NC(=O)CO4)nc3c2COc2ccc(C)cc2-3)cc1 was read as HepG2 viability -1%, ATXN2 expr inh 14%, DRD3 agonist 3, S2 tox inactive and TGFb SMAD3 inh inconclusive.
`Cc1c(C(=O)NCCC2CCCN2C)cnn1-c1nccc(-c2ccccc2F)n1` (stereo unspecified) gave S2 tox inactive.
`Cc1cc2c(C)cc(=O)[nH]c2cc1NC(=O)CCl` gave D3 antag 11, HepG2 viability -66%, DRD3 agonist 3, S2 tox 11µM* and TGFb SMAD3 inh inconclusive.
For CCCCN1CCC(CN2C(=S)NC[C@@H]2CC(C)C)CC1 the results were D3 antag -80*, HepG2 viability -12%, ATXN2 expr inh 1%, DRD3 agonist -46, S2 tox inactive and TGFb SMAD3 inh -16%.
For OC1(c2cccnc2)CCN(Cc2ccc3c(c2)CN(Cc2ccc(F)c(F)c2)CCO3)CC1 the results were S2 tox inactive.
`CC1CN(CCC(=O)NCc2ccc3ncccc3c2)Cc2cc(Cl)ccc2O1` (stereo unspecified) gave S2 tox inactive.
For O=C(NCCc1nc2ccccc2n1Cc1ccccc1F)c1ccc(F)cc1 the results were HepG2 viability -8%, DRD3 agonist -6 and TGFb SMAD3 inh 0%.
`COc1ccccc1C1CN(Cc2cccnc2)Cc2ccccc2O1` (stereo unspecified) gave S2 tox inactive.
Screening CCN(c1ccc(C)cc1C)S(=O)(=O)c1nnc(NC(=O)C(C)C)s1 returned D3 antag -19, HepG2 viability -32%, ATXN2 expr inh 0%, DRD3 agonist 0, S2 tox inactive and TGFb SMAD3 inh -28%.
`Cc1ccc(-n2ncc3c(NCCc4ccccc4)ncnc32)cc1` gave HepG2 viability -16%, ATXN2 expr inh 46%, DRD3 agonist 9, S2 tox inactive and TGFb SMAD3 inh 3%.
Screening CCc1ccc2[nH]c(=O)c(CN(Cc3ccc4c(c3)OCO4)Cc3nnnn3C3CCCC3)cc2c1 returned D3 antag 15, HepG2 viability -7%, ATXN2 expr inh inconclusive, DRD3 agonist 35*, S2 tox inconclusive and TGFb SMAD3 inh inconclusive.
C=CCOc1ccc(C(=O)/C=C2/C(=O)Nc3ccccc32)cc1 was read as D3 antag -7, HepG2 viability -39%, ATXN2 expr inh -2%, DRD3 agonist -11, S2 tox inactive and TGFb SMAD3 inh 0%.
`O=C(CCN1CCc2ccccc2C1)Nc1cccc(F)c1` gave D3 antag -66*, HepG2 viability -26%, ATXN2 expr inh 2%, DRD3 agonist -10, S2 tox inactive and TGFb SMAD3 inh 9%.
C=CCC[C@H](Cc1ccc(F)cc1)C(=O)OC[C@H](Cc1c[nH]c2ccccc12)NC(=O)[C@H](CC=C)CC(=O)N(CCO)Cc1ccccc1 was read as D3 antag 0, HepG2 viability -27%, ATXN2 expr inh inconclusive, DRD3 agonist -6, S2 tox 32µM* and TGFb SMAD3 inh inconclusive.
`COc1ccc2[nH]c3c(c2c1)CCN1C(=O)C(CC(=O)NCCCN(C)C)C[C@H](C(=O)N(C(C)C)C(C)C)[C@@]31C` (stereo partly specified) gave D3 antag 0, HepG2 viability -30%, ATXN2 expr inh -2%, DRD3 agonist 12, S2 tox inconclusive and TGFb SMAD3 inh -8%.
